Only a selection was taken, and hits are over-represented in it overall.
Pf Dd2 growth – Plasmodium falciparum Dd2 growth inhibition; 4.3% of 120,000 active; Potency, µM (top dose mostly 28.9 µM), without a hit: at the highest dose activity, negative = inhibition, most hits filed as inhibitors; P. falciparum Dd2 growth, SYBR Green, 72 h; active means well fitted inhibition curve with a large enough effect;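 further: plate controls were DMSO vehicle for no effect and reference drug for full effect; nearly all actives have a fitted effect of over 65% in size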
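Readout: SYBR Green fluorescence, 485 nm excitation, 535 nm emission, after ~16 h lysis at 37C. Before that, Dd2-infected red cells (2.5% hematocrit) grew 72 h with compound, 29 uM top final concentration.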
An asterisk follows results filed as active; i = inactive; [ ] = another dose, or the depositor's remark. Potency means the concentration at half of the fitted maximal effect.

SMILES	Pf Dd2 growth
Cc1ccc(C(=O)N2CCc3nnc([C@@H]4C[C@@H](O)CN4C(C)C)n3CC2)cn1	i
COCC(=O)NC[C@H]1CCN(Cc2sccc2C)C[C@H]1N(C)C	i
COC(=O)CNC(=O)C1CCN(S(=O)(=O)c2cccc3nsnc23)CC1	12%
O=C1CCN(S(=O)(=O)c2ccc3c(c2)OCCO3)CCCC(CO)CCN1 (stereo not drawn)	-1%
CCOc1ccc(CC(=O)N2CCc3cc(OC)c(OC)cc3C2COc2ccc3c(C)cc(=O)oc3c2)cc1 (stereo not drawn)	4µM*
COc1ccc(-c2nc3c(C)cccc3cc2CN2CC[C@@H](O)C2)cc1	-25%
Cc1cccc(OCCc2noc(C3CCCNC3)n2)c1 (stereo not drawn)	5µM*
CCNc1ncnc2sc3c(c12)CCN(C(=O)COC)C3	-9%
Clc1ccccc1CSc1nc(NCCc2ccccc2)c2ccccc2n1	11µM*
COCCNC(=O)[C@@H]1C[C@@H](O)CN1C1CCN(C(=O)c2ccccc2F)CC1	7%
COc1ccccc1CC(=O)Nc1ccc2ncnc(N3CCCCC3)c2c1	i
O=C(c1ccccc1)N1CCC2(C1)C(=O)N(Cc1ccccc1)c1ccccc12 (stereo not drawn)	i
CN(C)Cc1cn(C[C@H]2C[C@@H]3CCN2C[C@@H]3C(=O)NCc2ccc(F)cc2)nn1	-7%[44.1 µM]
CCOc1ccccc1NC(=O)c1c(NC(=O)c2ccncc2)sc2c1CCC(C(C)(C)C)C2 (stereo not drawn)	22%
COCCN1CCNc2nc(CNCc3cccc(Cl)c3)n(Cc3ccccc3)c2C1=O	i
c1ccc(C2CCN(c3ccc4nnc(-c5ccccn5)n4n3)CC2)cc1	i
Cc1cc(C(=O)N(CCC(=O)NCCC(C)C)CCC(C)C)c(C)o1	11µM*
CN(C(=O)Cc1cccc(Cl)c1)C1CCCc2ccccc21 (stereo not drawn)	14µM*
CCOc1ccccc1CNC(=O)c1cccn1-c1nnc(N2CCCCC2)s1	-13%
CC(C)(C)c1nc(C(=O)N2CCN(c3ncccn3)CC2)n2ccncc12	5µM*
CCOc1ccc(CN2CC[C@@](C)(O)[C@H](N3CCCC3)C2)cc1OC	-12%[5.79 µM]
O=C(CC1COCCN1C(=O)c1ccc2nccnc2c1)N1CCCC1 (stereo not drawn)	19%
COC(=O)c1ccc2nc(C[C@@H]3C[C@@H](C(C)C)[C@H](CNC(=O)c4ccccc4)C=C3C)[nH]c2c1	8.9µM*
Cc1ccsc1C(=O)N1CCC(c2n[nH]c(=O)n2Cc2ccc(F)cc2)CC1	-6%
Cc1ccc(C2NC(=O)N(CC(=O)Nc3ccc(F)c(F)c3)C3=C2C(=O)OC3)cc1 (stereo not drawn)	i
SMILES	Pf Dd2 growth
Cc1ccc(CNC(=O)N2CCC(Cc3nc(-c4ccncc4)n[nH]3)CC2)cc1	-10%
COc1cc(-c2nc(SCC(=O)Nc3ccc(C)cc3)c(-c3ccc(F)cc3)[nH]2)cc(OC)c1OC	i
Cc1ccc(S(=O)(=O)N2CCC(Oc3ncccc3C(=O)N(C)C)C2)cc1F (stereo not drawn)	-23%
CC1(c2ccccc2)N(Cc2cccnc2)C(=O)OC12CCN(C(=O)Cc1ccc3c(c1)OCO3)CC2 (stereo not drawn)	i
C=CCNC(=O)N[C@H]1[C@H](O)[C@@H](N2CCN(C)CC2)[C@@H]2OC[C@H]1O2	i
Cc1ccc(C2C=C(c3ccccc3)Nc3nc(NS(=O)(=O)c4ccccc4)nn32)cc1 (stereo not drawn)	0%
Cc1noc(-c2nc(-c3ccc(Cl)c(F)c3)no2)n1	i
CCn1ncc(N2CCC(NC(=O)c3ccc(C)cc3C)CC2)cc1=O	-18%
COc1ccc2[nH]cc(CCNC(=O)C3(Cc4ccccc4)CCCCC(=O)N3)c2c1 (stereo not drawn)	2µM*
CCc1ccccc1Nc1nn2c(=O)c3ccc(C(=O)NC4CCCCC4)cc3nc2s1	-20%
O=C(NCCn1ccn2nc(-c3ccc(F)cc3)cc2c1=O)c1ccsc1	i
CCCc1nc(C(=O)N[C@H]2COC[C@H]2Cc2cc(C)no2)cs1	0%
O=C(Nc1cccc(-c2ccc(N3CCCC3)nn2)c1)Nc1c(F)cccc1F	-30%
COc1cccc(CC(=O)N2CCC3(CC2)OC(=O)N(Cc2ncccn2)C3(C)c2ccccc2)c1 (stereo not drawn)	-4%
COCC1CN(C(C)=O)CC12CCN(Cc1ccc(Cl)c(F)c1)CC2 (stereo not drawn)	-20%
COc1ccc(NC(=O)N2CCc3c(C(=O)NCCN4CCCCCC4)cccc32)cc1	2.8µM*
COc1ccc2[nH]cc(CCNC(=O)c3cnn(-c4ccccc4Cl)c3C3CCN(C(=O)OC(C)(C)C)CC3)c2c1	5.6µM*
CN(Cc1ccccc1C(F)(F)F)Cc1cccc2ccccc12	i
CCOc1ccccc1CN1CCn2c(nnc2[C@@H]2C[C@@H](O)CN2Cc2cccnc2)C1	i
Cc1ccccc1Cn1nnc2c(=O)[nH]c(C3CCCN(C(=O)c4ccc(F)cc4)C3)nc21 (stereo not drawn)	-3%
C=CCOc1cccc(-c2nc(C(=O)N(C)Cc3ccccc3)cs2)c1	5%
CCCNC(=O)[C@@H]1Cc2c[nH]c3cccc(c23)[C@H](CC(C)C)N1	i
CC(=O)N1CCC(N[C@@H]2CO[C@H](CNC(=O)CC(C)(C)C)[C@H]2O)CC1	0%[44.1 µM]
COc1ccc(NC(=O)N[C@@H]2C=C[C@@H](c3c(C)nn(-c4ccccn4)c3C)C2)cc1	i
Cc1ccc(NC(=O)O[C@@H]2CC[C@]3(C)C(CC[C@@H](O)[C@H]3CC(=O)N3CCC[C@H]3CO)[C@]2(C)CO)cc1 (stereo partly drawn)	i

Bioassay records (PubChem BioAssay)
